Most compounds without a hit are left out; they make up all but 1.8% or so of the library.
Tb PFK block = T. brucei PFK enzyme inhibition. O15648. T. brucei PFK, ADP-Glo luminescence. Potency, µM (doses to about 57.5 µM), for inactives: top-dose activity, negative = inhibition, hits mostly inhibitors. 0.17% of 330,000 active. AID 485367;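 note: 0% = uninhibited 1x PFK enzyme wells and -100% = no-enzyme wells; nearly all actives have a fitted effect of over 60% in size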
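In TEA buffer at pH 8.0 with 5 mM MgCl2, enzyme (1.25 nM) converted F6P (0.5 mM) and ATP (0.1 mM) for 45 min at room temperature. ADP product was read by luciferase luminescence.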
Pin1 inhibitor = human Pin1 inhibition. AID 504891. 0.009% of 390,000 active. Pin1 FP peptide displacement, HiFluor488, 10 min. Potency, µM (highest dose often 115 µM), without a hit: at the top dose activity, negative = inhibition, actives largely listed as inhibitors. Q13526; active = well fitted inhibition curve with a large enough effect in the polarisation, with a control signal flat, not every such curve was filed as active; inconclusive = small, poorly fitted or top-dose-only effect, or effect the other way, or a change in a side signal; inactive = no such curve, though single readings can be large or run the other way; the % refers to the polarisation; note: % is set by controls: 0 for no effect and ±100 for the full control effect
Target sequence (Q13526 whole entry, looked up): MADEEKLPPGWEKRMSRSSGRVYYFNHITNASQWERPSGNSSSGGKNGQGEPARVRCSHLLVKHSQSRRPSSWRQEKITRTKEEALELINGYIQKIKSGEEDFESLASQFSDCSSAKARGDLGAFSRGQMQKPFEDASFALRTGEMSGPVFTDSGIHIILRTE
PGK inhibitor = blocks T. brucei phosphoglycerate kinase; P07378; PGK/GAPDH coupled, Kinase-Glo luminescence, 60 min; Potency, µM (top dose mostly 57.5 µM), inactives show top-dose activity change, negative = inhibition, usual class: inhibitors; 0.043% of 380,000 active; AID 602233; note: % is set by controls: 0 for no effect and ±100 for the full control effect; nearly all actives have a fitted effect of over 60% in size
Target sequence (P07378 whole entry, looked up): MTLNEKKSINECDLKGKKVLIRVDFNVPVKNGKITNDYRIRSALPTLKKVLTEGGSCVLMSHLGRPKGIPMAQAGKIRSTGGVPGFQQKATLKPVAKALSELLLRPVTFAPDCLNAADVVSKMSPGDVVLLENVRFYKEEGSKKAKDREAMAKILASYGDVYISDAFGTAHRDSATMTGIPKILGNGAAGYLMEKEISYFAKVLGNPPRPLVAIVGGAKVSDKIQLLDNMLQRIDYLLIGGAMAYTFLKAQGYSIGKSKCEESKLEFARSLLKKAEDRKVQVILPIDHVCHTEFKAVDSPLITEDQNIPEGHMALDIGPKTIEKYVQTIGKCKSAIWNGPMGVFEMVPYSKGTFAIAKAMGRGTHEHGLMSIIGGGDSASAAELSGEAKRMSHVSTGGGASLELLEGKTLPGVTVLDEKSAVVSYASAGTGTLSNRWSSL
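Luminescent ATP detection (Kinase-Glo Plus) follows a 60-minute room-temperature incubation, with wells lacking PGK as controls. Buffer: 100 mM TEA (pH 7.6), 5 mM MgCl2, 0.01% Tween-20. Coupling enzyme GAPDH (100 nM final) supplies unstable 1,3-BPG in-well.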
GLP-1R inv ag = GLP-1 receptor (human) inverse agonism; HEK293 GLP-1R CRE-luciferase, luminescence, 24 h; GLP-1R form is constitutively active; Potency, µM (top dose mostly 38.3 µM), for inactives: at the top dose activity change, negative = inhibition, actives largely listed as inhibitors; 1.6% of 410,000 active; note: % is set by controls: 0 for no effect and ±100 for the full control effect; nearly all actives have a fitted effect of over 55% in size
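HEK293 cells stably co-expressing a cAMP-responsive luciferase reporter and constitutively active GLP-1R were seeded, incubated 12 h, then exposed to compounds for 24 h at 37 C. Luminescence was read 12 min after detection reagent; inverse agonists lower signal.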
HEK293 tox = cytotoxicity counter-screen for GLP-1 receptor inverse agonists; HEK293 cAMP-luciferase reporter cells, luminescence, 24 h; Potency, µM (doses to about 38.3 µM), inactives show at the highest dose activity change, negative = inhibition, usual class: inhibitors; 0.13% of 410,000 active;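 note: loss of luciferase light is scored as toxicity; % is set by controls: 0 for no effect and ±100 for the full control effect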
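MLSMR compounds, 24 hr on cells at 37 deg C/5% CO2; luminescence after luciferase reagent (12 min RT). Inhibition counted as the undesired cytotoxic outcome.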
GLP-1R agonist = agonists of human GLP-1 receptor. HEK293 GLP-1R CRE-luciferase, luminescence, 4-6 h; cells express a hypersensitive GLP-1R form. AID 624172. Potency, µM (top dose mostly 45.6 µM), inactives show at the top dose activation, hits mostly activators. 0.007% of 380,000 active; note: % of control where 0% means no effect
* hit, by the source's call; i = inactive; ? = inconclusive; . = no result shown. Unless noted, calls come from the whole dose curve; as a rule, active = well fitted curve in the direction sought with a large enough effect; inconclusive = small, poorly fitted or top-dose-only effect, or another doubt; inactive = no such curve, though single readings can be large; an effect the other way counts as inactive or inconclusive. Potency is the fitted concentration of half-maximal effect.

SMILES | Tb PFK block | Pin1 inhibitor | PGK inhibitor | GLP-1R inv ag | HEK293 tox | GLP-1R agonist
O=C(Oc1c(Br)cc(C(=S)N2CCOCC2)cc1Br)c1ccc(Cl)cc1 | 4% | -1% | -1% | 10µM* | ? | -8%
O=C1c2ccccc2C(=O)N1c1ncccc1O | . | -12% | . | . | . | .
Cc1cc(N2CCN(C)CC2)nc2ccc(NC(=S)NCc3cccs3)cc12 | -4% | 7% | 6% | 1µM* | ? | 2%
Cc1ccccc1S(=O)(=O)Cc1ccc(C(=O)N2CCN(c3cccc(C)c3C)CC2)o1 | 18% | 11% | 0% | 4.5µM* | ? | -18%
Cc1nc(CC(=O)Nc2cccc(C)c2C)cs1 | . | 1% | i | 7% | 15% | .
COc1cccc(C2c3c(ncn(Cc4cccs4)c3=N)Oc3ccc4ccccc4c32)c1 (stereo not given) | . | 27% | . | . | . | .
Cc1cccc(NC(=O)Cn2nnc(C(=O)Nc3ccccc3Br)c2N)c1C | . | 16% | -11% | 1% | -4% | .
Cc1ccc(CN(Cc2ccco2)C(=O)COc2cc(C)c(Cl)c(C)c2)cc1 | . | 3% | -4% | ? | 15% | .
CC(C)(C)OC(=O)[C@H](Cc1ccccc1)NC(=O)c1nc[nH]c1C(=O)N[C@@H](Cc1ccccc1)C(=O)OC(C)(C)C | -5% | ? | 5% | 10µM* | 0% | 0%
CCc1ccc(-c2cc(C)no2)cc1S(=O)(=O)N1CCCN(Cc2ccc(F)cc2)C1 | -1% | -2% | -4% | 2.5µM* | -24% | -5%
CCCCC(=O)NC1CC(=O)N(c2ccc3c(c2)OCCO3)C1 (stereo not given) | . | -11% | 1% | 4% | -11% | 1%
CCn1c(SCC(=O)Nc2cc(C)ccc2F)nnc1-c1ccccc1O | . | -1% | -4% | ? | -19% | .
O=C(NC1CCCC1)C(c1ccccc1)N(Cc1ccc2c(c1)OCO2)C(=O)Cc1cccs1 (stereo not given) | -6% | 4% | -6% | 10µM* | -9% | -4%
CC1CCN(Cc2c(C(=O)N/N=C/c3cc(Cl)ccc3O)nnn2-c2nonc2N)CC1 | 0% | 0% | i | ? | -6% | 2%
CC(=O)c1ccc(OCC(=O)N(C2CCCCC2)C2CCS(=O)(=O)C2)cc1 (stereo not given) | -2% | 12% | -1% | 7% | -6% | -2%
CCCC(=O)O[C@]1(C(=O)CCl)[C@H](C)C[C@@H]2[C@H]3CCC4=CC(=O)C=C[C@]4(C)[C@@]3(F)C(=O)C[C@@]21C | . | . | . | . | . | -2%
CC(=O)C1=C(c2ccccc2)N(C(C)=O)n2c(nnc2C2CCCCC2)S1 | . | 13% | -8% | 13µM* | -1% | .
COc1ccc(N(Cc2cccs2)C(=O)COc2cc(C)c(Cl)c(C)c2)cc1 | . | 0% | -3% | 8.9µM* | -22% | .
COc1ccc(S(=O)(=O)n2ccc(C(C)Oc3ccc(-c4ccccc4)c(F)c3)n2)cc1 (stereo not given) | -9% | -1% | -2% | 8.9µM* | 0% | 4%
C/C(=N\N(c1ccccc1)c1ccccc1)c1ccco1 | 0% | -6% | i | 8.9µM* | 9% | -3%
CC(C)CNC(=O)c1ccccc1NC(=O)CCSc1ccccc1 | -5% | 2% | -8% | 7.1µM* | -9% | 25%
COc1ccc(NC(=S)N/N=C/c2ccc(F)cc2)cc1OC | 2% | 2% | 5% | ? | 5.6µM* | 0%
Cc1ncoc1C(=O)N1CCc2c([nH]c3ccccc23)C1C(C)(C)C (stereo not given) | -4% | 0% | 0% | -27% | 2% | 2%
O=C(Nc1ccc(F)cc1)C(NC1CCCCC1)c1ccccc1 (stereo not given) | -1% | -10% | i | 7.9µM* | 19% | 8%
Cc1c(C(=O)NCCSCc2cccc(C(F)(F)F)c2)cnn1-c1ccc(Cl)cc1 | 4% | 5% | i | 5µM* | -4% | 15%
SMILES | Tb PFK block | Pin1 inhibitor | PGK inhibitor | GLP-1R inv ag | HEK293 tox | GLP-1R agonist
CCOc1ccc(-n2cc(-c3ccccc3)c3c(NCc4ccc(F)cc4)ncnc32)cc1 | . | 0% | -12% | 1.4µM* | -3% | .
COc1cccc(CNC(=O)CN(c2cc(C)cc(C)c2)S(=O)(=O)c2c(C)noc2C)c1 | 1% | -4% | 9% | 10µM* | 1% | 0%
O=C(CSc1nc(N2CCCCC2)nc(N2CCCCC2)n1)N1CCN(c2ccccc2)CC1 | -3% | ? | -1% | 2.8µM* | -21% | 0%
O=C(NCCn1cc(SCc2ccccc2)c2ccccc21)c1c(F)cccc1F | 0% | 13% | -4% | 10µM* | 3% | 12%
Cc1cccc(NC(=O)CN2C(=O)c3ccccc3Sc3ncccc32)c1C | . | 5% | i | 10% | -11% | -1%
CCOC(=O)c1[nH]c2c(c1Cc1ccccc1)C(=O)CC(c1ccccc1)C2 (stereo not given) | . | 25% | 4% | 11µM* | -13% | .
CC(C)(C)c1ccc(NC(=O)COC(=O)C2(C)CC2(Cl)Cl)cc1 (stereo not given) | -4% | -10% | -1% | 3.5µM* | -24% | 1%
COc1cccc(NC(=S)Nc2ccc(F)cc2)c1 | 0% | 1% | -2% | 16% | -6% | 14%
CCCCCCN(C(=O)CCCN1C(=O)NC(c2ccc(-c3ccccc3)cc2)C(C(=O)OCc2ccccc2)=C1C)C(C)C(=O)NCCCC (stereo not given) | -1% | 9% | -1% | 11µM* | -10% | 9%
CCc1cccc(NC(=O)CN2C(=O)COc3ccc(S(=O)(=O)Nc4ccccc4)cc32)c1 | . | 2% | -1% | ? | -14% | -4%
Cc1cc(C)c(C)c(OCCNCc2ccccc2)c1 | -4% | -1% | -1% | ? | -2% | 12%
CC(C)c1ccccc1NC(=O)c1cccc(NC(=O)c2ccccc2)c1 | -1% | 0% | -4% | 10µM* | -13% | 1%
CCOC(=O)c1c2c(n(Cc3ccccc3)c1C)C(=O)C(=O)c1ccccc1-2 | . | 6% | -11% | ? | 5µM* | -22%
CC(OC(=O)c1cc(S(=O)(=O)N2CCOCC2)ccc1F)C(=O)NCC1CCCCC1 (stereo not given) | 5% | -7% | -2% | -21% | 6% | 8%
C=C(C)CNC(=S)N/N=C/C1=CCC2CC1C2(C)C (stereo not given) | -3% | -2% | 2% | 5µM* | ? | 0%
CCOc1cc(S(=O)(=O)n2cc(-c3ccc(F)cc3)c(N)n2)cc(OCC)c1OCC | 3% | ? | i | 2.2µM* | ? | 1%
Cc1onc(-c2ccccc2)c1C(=O)Nc1ccccc1NC(=O)c1c(-c2ccccc2)noc1C | 0% | -1% | 9% | 9% | -2% | -4%
Nc1cc(=O)nc(SCC(=O)Nc2ccc(F)cc2)n1CCc1ccccc1 | . | 4% | -6% | 12% | 0% | .
